Shh pathway inh – Hedgehog pathway signaling inhibitors, primary screen, luminescence, Shh-LIGHT2 cells, Gli-luciferase; 22,000 tested, 2.1% active; Shh-LIGHT2 Gli-luciferase reporter, 30 h; inhibition, % (test concentration not listed);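 active means mean inhibition across valid replicates above about 65%, limit read from the data; inconclusive means mean under the limit, yet half or more replicates past it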;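 further: pathway switched on by Shh-conditioned medium diluted 1 in 25 in low serum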
PD-1 reversal – activators reversing PD-1 mediated T-cell inhibition, primary screen, luminescence, primary human CD4 T cells, PD-L1 beads. 29,000 tested, under 10 active. CellTiter-Glo 96 h. activation, % (no concentration beside the values). AID 2316, 2010; call rule not given here;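 further: 0% = median vehicle wells and 100% = positive control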
NOMO-1 viab – NOMO-1 AML cell viability reduction, primary screen, STK33 inhibitor project, CellTiter-Glo luminescence | NOMO-1 AML viability, 72 h | inhibition, % (test concentration not listed) | 37,000 tested, 7.5% active | AID 2330, 2010; in the data active means inhibition above about 80%; inconclusive means no clear call, values can overlap the other calls
MITF inh – inhibitors of MITF, primary screen, MITF inhibitor project, cell-based, luminescence; 37,000 tested, 0.28% active; TRPM1 promoter luciferase, 24 h; inhibition, % (concentration not given with the values); in the data active means inhibition above about 85%; inconclusive means no clear call, values can overlap the other calls; inactive means below about 68%;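 further: human melanocyte line stably carrying TRPM1 promoter luciferase reporter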
An asterisk follows results filed as active; ? = inconclusive; . = no result shown. Rows were chosen to be rich in hits. Some 7.9% of all compounds tested hit in one or more screens of this group.

SMILES	Shh pathway inh	PD-1 reversal	NOMO-1 viab	MITF inh
Cc1noc(C)c1S(=O)(=O)Nc1cccc2c1O[C@@H](CN(C)S(=O)(=O)c1ccc(Cl)cc1)[C@@H](C)CN([C@@H](C)CO)C2=O	106.5*	.	28.9	4.5
C[C@@H]1CN([C@@H](C)CO)C(=O)c2cccc(NC(=O)CCCCCC(=O)Nc3ccccc3N)c2O[C@@H]1CN(C)Cc1ccc(C(F)(F)F)cc1	.	1.6	118.8*	33.3
Cc1ccc(S(=O)(=O)NCc2ccccc2)cc1	.	-0.6	11.8	-24.1
CC(C)OC(=O)CCN1C(=O)/C(=C/c2ccccc2)SC1=S	25.2	-1.5	39.7	-5.0
Cc1cc([N+](=O)[O-])ccc1NC(=O)CSc1nnnn1-c1ccccc1	.	0.7	25.7	17.3
COc1ccc(CN(C)C[C@@H]2Oc3c(NC(=O)Nc4ccc(OC)cc4)cccc3C(=O)N([C@H](C)CO)C[C@H]2C)cc1	16.1	.	64.7	20.6
C[C@H]1CN([C@@H](C)CO)C(=O)c2cccc(NC(=O)CCCCCC(=O)Nc3ccccc3N)c2O[C@@H]1CN(C)Cc1ccc(-c2ccccc2)cc1	.	0.0	134.4*	25.5
C[C@@H]1CCCCO[C@@H](CN(C)Cc2ccc(C(=O)Nc3ccccc3N)cc2)[C@@H](C)CN([C@H](C)CO)C(=O)c2cc(NS(=O)(=O)c3ccccc3)ccc2O1	.	-1.2	139.6*	16.3
C[C@@H]1CN([C@@H](C)CO)C(=O)Cc2cc(NC(=O)Nc3ccc(C(F)(F)F)cc3)ccc2O[C@@H]1CN(C)C(=O)Nc1cccc2ccccc12	15.4	-1.5	82.5*	39.6
C[C@@H]1CCCCO[C@@H](CN(C)Cc2ccc(Cl)c(Cl)c2)[C@@H](C)CN([C@H](C)CO)C(=O)c2cc(NC(=O)NC3CCCCC3)ccc2O1	.	-0.7	112.1*	25.3
COc1ccc(NC(=O)CNC(=O)c2ccccc2C)cc1	.	0.7	-21.3	-48.7
CSc1sc(C(=O)Sc2ccccc2)cc1S(=O)(=O)C(C)C	-15.4	1.1	106.4*	-0.3
C[C@H](CO)N1C[C@H](C)[C@@H](CN(C)Cc2ccc(Cl)c(Cl)c2)Oc2c(NC(=O)Nc3ccc(F)cc3)cccc2C1=O	-3.5	-3.5	98.7*	19.8
Cc1cc(Cl)ccc1N(CC(=O)Nc1c(C)n(C)n(-c2ccccc2)c1=O)S(C)(=O)=O	.	3.0	-10.0	-8.2
C[C@H](CO)N1C[C@H](C)[C@@H](CN(C)Cc2ccccc2)Oc2c(NC(=O)NC3CCCCC3)cccc2C1=O	0.1	-2.6	83.8*	12.1
Cc1ccc(NC(=O)CSc2nc(-c3cccs3)cc(C(F)(F)F)n2)c([N+](=O)[O-])c1	.	-0.3	107.0*	21.1
C[C@@H]1CN([C@@H](C)CO)C(=O)c2cc(NC(=O)NC3CCCCC3)ccc2O[C@H]1CN(C)Cc1ccc(-c2ccccc2)cc1	1.9	-0.9	100.3*	-5.5
COc1cc(C(=O)NC(C)C(=O)O)cc(OC)c1OC (stereo unspecified)	.	.	25.9	-8.7
Nc1nonc1-c1ccccc1	-9.0	0.1	14.7	-3.1
COc1ccc(S(=O)(=O)Nc2ccc3c(c2)CC(=O)N([C@H](C)CO)C[C@@H](C)[C@@H](CN(C)Cc2ccc(C(=O)Nc4ccccc4N)cc2)O3)cc1	.	-0.8	91.8*	-11.7
COc1ccc(S(=O)(=O)Nc2ccc3c(c2)CC(=O)N([C@@H](C)CO)C[C@H](C)[C@@H](CN(C)CC2CCCCC2)O3)cc1	20.1	.	108.8*	12.4
CC(=O)Nc1ccc(NC(=O)CCCN2C(=O)c3ccccc3C2=O)cc1	.	0.7	-28.2	-20.5
COc1ccc(NC(=O)N(C)C[C@@H]2Oc3c(NC(=O)Nc4ccc(C(F)(F)F)cc4)cccc3C(=O)N([C@@H](C)CO)C[C@H]2C)cc1	-76.4	-3.5	93.4*	26.9
C[C@@H]1CN([C@@H](C)CO)C(=O)c2cc(NC(=O)Cc3cn(C)c4ccccc34)ccc2O[C@H]1CN(C)Cc1ccc(C(=O)Nc2ccccc2N)cc1	.	-1.5	50.6	18.6
N#CC1=C(N)N2CCSC2=NC1(C(F)(F)F)C(F)(F)F	-0.6	-0.6	-13.9	-3.2
SMILES	Shh pathway inh	PD-1 reversal	NOMO-1 viab	MITF inh
C[C@H]1CN([C@@H](C)CO)C(=O)c2cc(NC(=O)Nc3ccc(C(F)(F)F)cc3)ccc2O[C@@H]1CN(C)Cc1ccc(C(F)(F)F)cc1	.	-13.5	114.2*	94.6*
Cc1noc(C)c1S(=O)(=O)Nc1ccc2c(c1)C(=O)N([C@@H](C)CO)C[C@@H](C)[C@H](CN(C)C(=O)Nc1ccc(C(F)(F)F)cc1)O2	-23.9	-1.7	10.3	-3.3
C[C@@H]1CN([C@@H](C)CO)C(=O)Cc2cc(NC(=O)Nc3ccc(C(F)(F)F)cc3)ccc2O[C@@H]1CN(C)CC1CCCCC1	-2.3	1.8	104.1*	7.6
C[C@@H]1CN([C@@H](C)CO)C(=O)c2cccc(NC(=O)Nc3ccc(C(F)(F)F)cc3)c2O[C@H]1CN(C)Cc1ccc(-c2ccccc2)cc1	3.8	-1.0	77.3	31.5
C[C@H]1CN([C@@H](C)CO)C(=O)Cc2cc(NC(=O)Nc3ccc(C(F)(F)F)cc3)ccc2O[C@H]1CN(C)CC1CCCCC1	?	-5.4	129.7*	0.9
C[C@H](CO)N1C[C@H](C)[C@H](CN(C)C(=O)Nc2ccc3c(c2)OCO3)Oc2c(NC(=O)Nc3ccc(C(F)(F)F)cc3)cccc2C1=O	-67.2	-2.9	114.5*	40.5
CCC(=O)Nc1ccc(OCc2nc3ccccc3s2)cc1	.	.	-6.9	38.2
CC(Oc1ccc(C(C)(C)C)cc1)c1nc(-c2cccnc2)no1 (stereo unspecified)	.	-6.1	81.3*	62.5
C[C@H]1CN([C@@H](C)CO)C(=O)Cc2cc(NS(=O)(=O)c3ccc(F)cc3)ccc2O[C@H]1CN(C)Cc1ccc(C(=O)Nc2ccccc2N)cc1	.	-0.9	140.0*	21.7
C[C@@H]1CN([C@H](C)CO)C(=O)c2cccc(NC(=O)CCCCCC(=O)Nc3ccccc3N)c2O[C@@H]1CN(C)CC1CCCCC1	.	1.3	118.6*	-0.6
Cc1cc(=O)[nH]c(SCCOc2ccc(C(=O)c3ccccc3)cc2)n1	.	1.2	-21.6	13.0
C[C@@H]1CN([C@H](C)CO)C(=O)Cc2cc(NC(=O)CCCCCC(=O)Nc3ccccc3N)ccc2O[C@H]1CN(C)Cc1ccc(Cl)c(Cl)c1	.	-1.1	108.1*	9.6
COC(=O)c1ccccc1NC(=O)c1ccc(NC(=O)C(C)Oc2ccc(Cl)cc2C)cc1 (stereo unspecified)	.	.	9.3	-21.9
C#Cc1cccc(Nc2ncnc3cc(OC)c(OC)cc23)c1	27.7	1.5	96.1*	71.4
O=C(CCCN1C(=O)c2ccccc2C1=O)Nc1ccc(Cl)c(Cl)c1	.	0.7	-3.6	-16.6
C[C@H](CO)N1C[C@H](C)[C@@H](CN(C)Cc2ccncc2)Oc2c(NC(=O)CCCCCC(=O)Nc3ccccc3N)cccc2C1=O	.	1.0	15.1	-18.4
O=C(CSc1nc2ccccc2[nH]1)Nc1ccc2c(c1)oc1ccccc12	.	1.2	31.7	0.6
C[C@H](CO)N1C[C@H](C)[C@H](CN(C)Cc2ccc3c(c2)OCO3)Oc2ccc(NC(=O)Nc3ccc(F)cc3)cc2C1=O	31.2	-1.7	88.9*	-12.2
COc1ccc(NC(=O)CCCSc2nc(N)c3c(C)c(C)sc3n2)cc1	.	.	8.6	32.6
c1ccc(C(c2ccccc2)N2CCN(CCCc3c[nH]c4ccccc34)CC2)cc1	-12.9	-1.1	116.3*	4.1

Screening results (PubChem BioAssay)
